The values that follow come from PubChem BioAssay (EPA / NIEHS).

As a reminder, the AC50 is the concentration at which the activity in the assay is half-maximal.

Results filed as inconclusive are left out. The source made the active and inactive calls. The calls were made as follows, unless noted: active = hit-call score of the fitted dose curve at least 0.9, where 1 is the maximum; inactive = score below 0.9.

Test [1] can be described thus: ATG_CRE_CIS: Attagene CIS-FACTORIAL HepG2 Assay for human cAMP Responsive Element (CRE) binding protein 3 (AID 2282926). The settings on record: HepG2 CRE cis-reporter, Attagene multiplexed mRNA; actives raise or lower the signal. In short, it runs like this:
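Induced reporter mRNA from a CRE cis element, measured in HepG2 among many multiplexed units at 24 h. Detection used RT-PCR plus capillary electrophoresis of fluorescent fragments; DMSO served as negative control.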

Test [2] in a line: ATG_CMV_CIS: Attagene CIS-FACTORIAL HepG2 Assay for human CMV (Internal Marker) (AID 2282928).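 Also: endpoint acts as a background internal control marker rather than a target.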 The settings on record: HepG2 CMV promoter reporter, transcription factor profiling; actives raise or lower the signal. In a few lines:
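Readout: fluorescent reporter cDNA fragments separated by capillary electrophoresis after RT-PCR and HpaI cut. Cells: HepG2 carrying transfected cis-promoter reporter constructs, dosed 24 h. Endpoint serves as background internal-marker control, fit bidirectionally versus DMSO.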

The target of test [3] is Aryl hydrocarbon receptor (Homo sapiens) (UniProt P35869). As to the kind of experiment: ATG_Ahr_CIS: Attagene CIS-FACTORIAL HepG2 Assay for human Aryl Hydrocarbon Receptor (Ahr) (AID 2282930). The settings on record: HepG2 AhR cis-factorial reporter transcription; actives raise or lower the signal. In a few lines:
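Read-out: reporter mRNA quantified by RT-PCR with fluorescent primer extension and capillary electrophoresis. Human HepG2 liver cells carried transfected cis-promoter reporter units and were exposed to chemical for 24 h; gain or loss fitted relative to DMSO.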

Test [4] in a line: ATG_AP_1_CIS: Attagene CIS-FACTORIAL HepG2 Assay for human Activator Protein 1 (AP-1) (AID 2282931). The settings on record: HepG2 Attagene cis-factorial AP-1 reporter mRNA; actives raise or lower the signal. In short, it runs like this: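 HepG2, transient cis-reporter transfection; 24 h; readout RT-PCR/CE fluorescence; DMSO baseline, gain and loss fitted.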
A short description of test [5]: ATG_BRE_CIS: Attagene CIS-FACTORIAL HepG2 Assay for human Bone Morphogenetic Protein (BMP) Response Element (BRE) (AID 2282933). The settings on record: HepG2 BMP response element reporter, Attagene transcription factor profiling; actives raise or lower the signal. In a few lines: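 Read-out: reporter mRNA induction quantified by RT-PCR and capillary electrophoresis after 24 h chemical exposure of transfected HepG2 cells. Endogenous factor activity on the BMP response element; gain or loss fitted against DMSO baseline.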

Test [6] is described as follows: ATG_Ets_CIS: Attagene CIS-FACTORIAL HepG2 Assay for human Erythroblast Transformation Specific (ETS) (AID 2282941). The settings on record: HepG2 ETS cis-reporter transcription, actives raise or lower the signal. In short, it runs like this:
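RT-PCR/capillary electrophoresis fluorescence read-out of reporter mRNA; HepG2 transient multi-reporter transfection; 24 h compound exposure; gain or loss of signal fitted bidirectionally relative to DMSO.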

A short description of test [7]: ATG_GATA_CIS: Attagene CIS-FACTORIAL HepG2 Assay for human GATA Binding Protein (AID 2282944). The settings on record: HepG2 GATA cis-element reporter, Attagene multiplex mRNA; actives raise or lower the signal. In a few lines:
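Read-out: fluorescent reporter mRNA fragments resolved by capillary electrophoresis after RT-PCR. Human liver HepG2 cells carried transiently transfected cis-regulated reporter constructs; chemicals incubated 24 h; gain or loss of signal fitted relative to DMSO.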

For test [8], the target named is Hypoxia-inducible factor 1-alpha (Homo sapiens) (UniProt Q16665). Briefly: ATG_HIF1a_CIS: Attagene CIS-FACTORIAL HepG2 Assay for human Hypoxia Inducible Factor 1 (HIF1A) (AID 2282951). The settings on record: HepG2 Attagene cis-factorial HIF1a reporter transcription; actives raise or lower the signal. In short, it runs like this:
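After 24 h chemical exposure of reporter-transfected HepG2 cells, reporter cDNA was PCR-amplified, labelled by 6-FAM primer extension (2 min 95 C, 20 s 68 C, 10 min 72 C), HpaI-cut (2 h, 37 C) and analysed by CE.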

Test [9] addresses Hepatocyte nuclear factor 6 (Homo sapiens) (UniProt Q9UBC0). As to the kind of experiment: ATG_HNF6_CIS: Attagene CIS-FACTORIAL HepG2 Assay for human Hepatocyte Nuclear Factor 6 (HNF6) (AID 2282952). The settings on record: HepG2 Attagene cis-factorial HNF6 reporter transcription; actives raise or lower the signal. In short, it runs like this: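 First, HepG2 cells were transfected with the multiplexed cis reporter library and dosed with chemical for 24 h. Next, RNA was reverse-transcribed, PCR-amplified and fluorescently labelled. Finally, HpaI-digested fragments were read by capillary electrophoresis.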

The target of test [10] is Heat shock factor protein 1 (Homo sapiens) (UniProt Q00613). Briefly: ATG_HSE_CIS: Attagene CIS-FACTORIAL HepG2 Assay for human Heat Shock Transcription Factor 1 (HSE) (AID 2282953). The settings on record: HepG2 HSE cis-reporter, Attagene RNA transcription; actives raise or lower the signal. In short, it runs like this: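 Read-out: fluorescence of reporter-specific RT-PCR fragments separated by capillary electrophoresis. HepG2 carrying transfected cis-element reporter units; 24 h dosing; activity fitted in both directions relative to DMSO baseline.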

A short description of test [11]: ATG_MRE_CIS: Attagene CIS-FACTORIAL HepG2 Assay for human Metal Responsive Element (MRE) (AID 2282954). The settings on record: HepG2 MRE cis-reporter transcription, Attagene multiplex; actives raise or lower the signal. In a few lines:
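RT-PCR/capillary electrophoresis readout of reporter mRNA, 24 h post-dosing, in HepG2 cells transfected with multiplexed cis-regulated reporter constructs. Gain or loss of signal fitted bidirectionally against DMSO baseline.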

The target of test [12] is Paired box protein Pax-6 (Homo sapiens) (UniProt P26367). As to the kind of experiment: ATG_Pax6_CIS: Attagene CIS-FACTORIAL HepG2 Assay for human Paired Box 6 (PAX6) (AID 2282956). The settings on record: HepG2 CIS-FACTORIAL PAX6 reporter transcription, RNA readout; actives raise or lower the signal. In a few lines: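 Readout: reporter transcript fluorescence after RT-PCR and capillary electrophoresis. Cells: HepG2, transiently transfected with cis-regulated MRTUs. Exposure 24 h. Gain or loss of signal fitted bidirectionally relative to DMSO.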

Test [13] can be described thus: ATG_SREBP_CIS: Attagene CIS-FACTORIAL HepG2 Assay for human Sterol Regulatory Element Binding (SREBP) (AID 2282962). The settings on record: HepG2 Attagene cis-factorial SREBP reporter, mRNA; actives raise or lower the signal. In a few lines:
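Readout: fluorescent reporter-transcript peaks resolved by capillary electrophoresis after RT-PCR. Cells were human HepG2 carrying transfected cis-promoter reporter constructs, dosed for 24 h. Gain or loss of signal was fitted against DMSO controls.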

Test [14] is described as follows: ATG_VDRE_CIS: Attagene CIS-FACTORIAL HepG2 Assay for human Vitamin D Receptor Element (VDRE) (AID 2282968). The settings on record: HepG2 VDRE cis-reporter transcription, actives raise or lower the signal. In a few lines:
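Transient MRTU transfection of HepG2, 24 h compound exposure. Readout: reporter transcripts via RT-PCR and capillary electrophoresis, fluorescence. Bidirectional fit vs DMSO.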

Test [15] is described as follows: ATG_NF_kB_CIS: Attagene CIS-FACTORIAL HepG2 Assay for human Nuclear Factor Kappa B (NF-kB) (AID 2282991). The settings on record: HepG2 Attagene cis-factorial NF-kB reporter mRNA; actives raise or lower the signal. In short, it runs like this:
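Fluorescence of labelled RT-PCR products separated by capillary electrophoresis gives reporter mRNA levels from transfected HepG2 cells exposed 24 h; values are fitted in both directions relative to DMSO.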

Test [16] can be described thus: ATG_NRF2_ARE_CIS: Attagene CIS-FACTORIAL HepG2 Assay for human Nuclear Factor Erythroid 2 Related Factor 2 (NFR2) response to Antioxidant Response Elements (ARE) (AID 2282992). The settings on record: HepG2 Attagene ARE/NRF2 reporter, transcription factor activity; actives raise or lower the signal. In short, it runs like this: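 Readout: reporter mRNA quantified by RT-PCR plus FAM-labelled primer extension, HpaI digestion and capillary electrophoresis, 24 h after dosing transfected HepG2 cells. Gain or loss of signal is fitted bidirectionally against DMSO baseline.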

Test [17] has as its target Cellular tumor antigen p53 (Homo sapiens) (UniProt P04637). As to the kind of experiment: ATG_p53_CIS: Attagene CIS-FACTORIAL HepG2 Assay for human p53 Transcription Factor (AID 2282994). The settings on record: HepG2 p53 cis-element reporter, Attagene mRNA; actives raise or lower the signal. In a few lines: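 Read-out: reporter mRNA by RT-PCR plus capillary electrophoresis with fluorescence detection. Human HepG2 liver cells carried transfected multi-reporter cis-element constructs, dosed 24 h. Gain or loss of signal fitted bidirectionally against DMSO control.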

A short description of test [18]: ATG_XTT_Cytotoxicity: Cytotoxicity Assessment in the Attagene TRANS-FACTORIAL HepG2 Assay (AID 2283584; active = hit-call score of the fitted dose curve at least 0.9, where 1 is the maximum). In a few lines:
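HepG2 cells transiently transfected with GAL4-UAS multiple reporter units, dosed 24 h; cytotoxicity read by XTT as loss of signal versus DMSO baseline.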

Test [19] deals with Hepatocyte nuclear factor 3-beta (Homo sapiens) (UniProt Q9Y261). As to the kind of experiment: ATG_FoxA2_CIS: Attagene CIS-FACTORIAL HepG2 Assay for human Forkhead box A2 (FOXA2) (AID 2282942). The settings on record: HepG2 cis-reporter transcription factor activity, 24 h; actives raise or lower the signal. In a few lines: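 24 h dosing of HepG2 bearing cis-reporter constructs; mRNA readout by RT-PCR/CE fluorescence; bidirectional fit, DMSO baseline.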

The nature of test [20]: ATG_FoxO_CIS: Attagene CIS-FACTORIAL HepG2 Assay for human Forkhead box O (FoxO) (AID 2282943). The settings on record: HepG2 Attagene cis-reporter, FoxO element, mRNA; actives raise or lower the signal. In a few lines: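 Read-out: fluorescence of 6-FAM-labelled reporter cDNA fragments resolved by capillary electrophoresis. Transiently transfected HepG2 cells were dosed for 24 h; activity fitted in both directions relative to DMSO controls.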

Hepatocyte nuclear factor 3-beta (Homo sapiens), sequence (Q9Y261 whole entry, looked up): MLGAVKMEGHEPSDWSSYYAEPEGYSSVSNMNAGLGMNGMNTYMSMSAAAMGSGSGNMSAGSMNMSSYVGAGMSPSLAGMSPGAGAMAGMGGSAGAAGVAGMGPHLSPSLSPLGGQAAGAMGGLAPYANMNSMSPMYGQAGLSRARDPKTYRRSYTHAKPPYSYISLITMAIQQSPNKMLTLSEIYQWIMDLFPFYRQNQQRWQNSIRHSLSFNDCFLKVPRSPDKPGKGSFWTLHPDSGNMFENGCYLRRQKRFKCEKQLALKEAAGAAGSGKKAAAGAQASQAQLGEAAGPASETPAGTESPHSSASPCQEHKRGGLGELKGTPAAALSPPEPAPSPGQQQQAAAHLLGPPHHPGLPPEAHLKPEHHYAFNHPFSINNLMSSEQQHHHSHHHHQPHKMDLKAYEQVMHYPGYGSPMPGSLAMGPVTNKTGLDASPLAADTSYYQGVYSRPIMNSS
Aryl hydrocarbon receptor (Homo sapiens), sequence (P35869 whole entry, looked up): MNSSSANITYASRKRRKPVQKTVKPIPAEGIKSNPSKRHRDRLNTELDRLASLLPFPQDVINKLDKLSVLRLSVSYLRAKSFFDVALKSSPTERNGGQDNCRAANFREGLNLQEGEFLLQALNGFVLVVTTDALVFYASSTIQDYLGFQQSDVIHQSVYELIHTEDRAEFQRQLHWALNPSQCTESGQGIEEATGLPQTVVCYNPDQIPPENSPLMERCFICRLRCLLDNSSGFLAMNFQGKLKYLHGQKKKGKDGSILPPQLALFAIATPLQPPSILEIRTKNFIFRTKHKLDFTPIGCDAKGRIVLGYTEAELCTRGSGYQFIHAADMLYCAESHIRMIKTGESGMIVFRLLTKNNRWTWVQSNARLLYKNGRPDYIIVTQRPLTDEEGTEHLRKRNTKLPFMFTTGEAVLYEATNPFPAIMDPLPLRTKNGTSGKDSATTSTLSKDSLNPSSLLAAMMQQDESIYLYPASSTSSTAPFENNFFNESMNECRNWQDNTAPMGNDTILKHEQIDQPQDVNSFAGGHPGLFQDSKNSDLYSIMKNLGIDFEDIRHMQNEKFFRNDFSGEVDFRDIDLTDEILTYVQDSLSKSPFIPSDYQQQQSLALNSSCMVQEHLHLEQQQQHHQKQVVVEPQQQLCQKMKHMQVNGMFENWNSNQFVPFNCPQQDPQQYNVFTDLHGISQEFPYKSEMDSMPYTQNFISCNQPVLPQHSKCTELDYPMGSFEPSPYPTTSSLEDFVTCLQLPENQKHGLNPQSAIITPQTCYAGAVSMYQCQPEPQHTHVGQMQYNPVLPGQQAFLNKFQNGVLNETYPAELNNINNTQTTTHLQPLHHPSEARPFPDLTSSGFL
Heat shock factor protein 1 (Homo sapiens), sequence (Q00613 whole entry, looked up, the tested form may be a part): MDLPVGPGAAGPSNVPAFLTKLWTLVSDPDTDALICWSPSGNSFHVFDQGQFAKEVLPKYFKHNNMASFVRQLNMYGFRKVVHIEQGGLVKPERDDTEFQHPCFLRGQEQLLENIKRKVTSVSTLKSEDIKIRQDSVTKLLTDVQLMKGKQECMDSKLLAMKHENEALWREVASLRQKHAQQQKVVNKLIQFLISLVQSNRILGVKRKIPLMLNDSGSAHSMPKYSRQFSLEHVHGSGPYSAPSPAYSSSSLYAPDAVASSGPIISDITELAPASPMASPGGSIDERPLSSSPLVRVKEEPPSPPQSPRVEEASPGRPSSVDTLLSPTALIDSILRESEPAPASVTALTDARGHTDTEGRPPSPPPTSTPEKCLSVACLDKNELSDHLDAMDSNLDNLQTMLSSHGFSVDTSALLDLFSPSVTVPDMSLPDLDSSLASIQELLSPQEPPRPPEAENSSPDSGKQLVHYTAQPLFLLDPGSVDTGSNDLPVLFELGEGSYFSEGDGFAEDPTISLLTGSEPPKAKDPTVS
Paired box protein Pax-6 (Homo sapiens), sequence (P26367 whole entry, looked up): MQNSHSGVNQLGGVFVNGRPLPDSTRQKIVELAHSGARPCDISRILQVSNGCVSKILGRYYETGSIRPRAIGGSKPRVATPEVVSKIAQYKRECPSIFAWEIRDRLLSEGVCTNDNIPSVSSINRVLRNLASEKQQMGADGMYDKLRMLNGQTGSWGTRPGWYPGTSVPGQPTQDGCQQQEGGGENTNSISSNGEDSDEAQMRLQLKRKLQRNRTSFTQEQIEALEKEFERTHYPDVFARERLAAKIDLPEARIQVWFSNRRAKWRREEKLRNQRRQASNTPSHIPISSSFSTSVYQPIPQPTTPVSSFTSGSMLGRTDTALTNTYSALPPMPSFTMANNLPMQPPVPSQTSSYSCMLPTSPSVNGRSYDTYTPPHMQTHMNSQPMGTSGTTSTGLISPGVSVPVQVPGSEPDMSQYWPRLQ
Cellular tumor antigen p53 (Homo sapiens), sequence (P04637 whole entry, looked up): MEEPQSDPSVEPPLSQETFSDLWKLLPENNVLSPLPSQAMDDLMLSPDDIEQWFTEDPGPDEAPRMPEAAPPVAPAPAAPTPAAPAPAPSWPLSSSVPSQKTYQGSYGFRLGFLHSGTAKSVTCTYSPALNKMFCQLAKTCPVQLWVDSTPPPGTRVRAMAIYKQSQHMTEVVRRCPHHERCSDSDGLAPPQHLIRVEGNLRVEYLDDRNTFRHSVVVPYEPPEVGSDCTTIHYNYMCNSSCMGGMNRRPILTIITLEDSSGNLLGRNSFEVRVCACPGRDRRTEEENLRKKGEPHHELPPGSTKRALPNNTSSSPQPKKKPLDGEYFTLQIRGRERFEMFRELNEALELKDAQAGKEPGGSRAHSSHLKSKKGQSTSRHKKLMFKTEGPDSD
Hypoxia-inducible factor 1-alpha (Homo sapiens), sequence (Q16665 whole entry, looked up): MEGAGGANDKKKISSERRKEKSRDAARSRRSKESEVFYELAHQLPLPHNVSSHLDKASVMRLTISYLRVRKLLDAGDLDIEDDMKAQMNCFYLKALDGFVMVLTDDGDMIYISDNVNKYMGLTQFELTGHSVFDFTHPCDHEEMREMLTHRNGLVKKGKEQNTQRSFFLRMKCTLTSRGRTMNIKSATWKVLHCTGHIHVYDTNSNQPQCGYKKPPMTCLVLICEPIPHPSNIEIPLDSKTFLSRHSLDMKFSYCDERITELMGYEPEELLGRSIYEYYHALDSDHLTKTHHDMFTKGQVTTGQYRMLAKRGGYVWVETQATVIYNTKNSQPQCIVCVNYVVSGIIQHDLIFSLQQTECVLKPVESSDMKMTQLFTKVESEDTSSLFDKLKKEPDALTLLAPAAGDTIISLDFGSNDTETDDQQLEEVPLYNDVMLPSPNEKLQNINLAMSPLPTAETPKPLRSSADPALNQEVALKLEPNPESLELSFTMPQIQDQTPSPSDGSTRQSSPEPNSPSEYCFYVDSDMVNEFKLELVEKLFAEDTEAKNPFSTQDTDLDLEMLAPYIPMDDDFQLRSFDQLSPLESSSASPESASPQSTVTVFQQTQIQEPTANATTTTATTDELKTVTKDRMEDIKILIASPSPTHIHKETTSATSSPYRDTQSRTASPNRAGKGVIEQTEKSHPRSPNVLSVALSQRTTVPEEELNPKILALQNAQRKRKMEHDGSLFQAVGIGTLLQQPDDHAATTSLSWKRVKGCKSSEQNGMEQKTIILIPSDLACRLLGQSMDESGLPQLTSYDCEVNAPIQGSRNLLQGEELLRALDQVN
Hepatocyte nuclear factor 6 (Homo sapiens), sequence (Q9UBC0 whole entry, looked up, the tested form may be a part): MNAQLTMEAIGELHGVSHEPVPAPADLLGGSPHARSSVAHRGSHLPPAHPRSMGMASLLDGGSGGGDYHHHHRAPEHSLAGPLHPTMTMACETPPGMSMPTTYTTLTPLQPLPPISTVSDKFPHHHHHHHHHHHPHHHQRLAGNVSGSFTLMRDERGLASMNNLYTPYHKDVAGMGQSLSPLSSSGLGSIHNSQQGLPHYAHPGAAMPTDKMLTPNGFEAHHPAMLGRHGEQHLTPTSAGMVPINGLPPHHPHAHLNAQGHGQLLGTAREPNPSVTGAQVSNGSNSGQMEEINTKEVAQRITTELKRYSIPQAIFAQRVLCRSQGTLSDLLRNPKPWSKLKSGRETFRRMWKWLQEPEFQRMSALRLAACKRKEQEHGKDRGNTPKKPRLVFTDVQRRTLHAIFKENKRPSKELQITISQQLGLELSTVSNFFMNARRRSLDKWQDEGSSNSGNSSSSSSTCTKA

As for `CC(C)COP(=O)(OCC(C)C)OCC(C)C`, the compound was classed as inactive in test [1], in test [2], in test [4], in test [5], in test [6] and in test [7]. The call in [8], in [9], in [10], in test [11], in test [12] and in test [13] was inactive. Further, the compound was classed as inactive in test [15], in [17] and in test [18]. For the same compound, the AC50 in test [3] was 73.3 µM (active); in test [14], 55.8 µM (active); in [16], 37 µM (active).
For the compound `C=CC(=O)OCC(CC)CCCC` (stereo not drawn), the compound was classed as inactive in test [1], in [2], in test [3], in test [4], in test [5] and in test [6]. In addition, the outcome in test [19], in [20], in [7], in test [8], in test [9] and in test [10] was inactive. In addition, the outcome in test [11], in test [13], in [14], in test [15], in test [17] and in test [18] was inactive. The AC50 in test [16] was 100 µM (active).
As to `CN(C)C(=O)C(c1ccccc1)c1ccccc1`, the result in test [1], in [2], in test [3], in test [4], in [5] and in test [19] was inactive. Also, the compound was classed as inactive in test [20], in test [7], in test [8], in test [9], in test [10] and in [11]. Moreover, the outcome in [13], in test [14], in test [15], in test [16], in test [17] and in test [18] was inactive.
On to `Nc1ccc(Cl)c(Cl)c1`, for which the call in [1], in test [2], in [3], in [4], in [5] and in test [6] was inactive. Also, the call in [19], in [7], in [8], in test [9], in test [10] and in [11] was inactive. Moreover, the compound was classed as inactive in test [12], in [14], in test [15], in test [16] and in test [17].
On to `O=C(O)c1cc[c]([Hg][Cl])cc1`, for which the compound was called inactive in [1], in test [2], in test [3], in [4], in test [5] and in test [6]. Also, the compound was classed as inactive in test [20], in test [7], in test [8], in test [9], in [10] and in test [12]. For the same compound, the outcome in test [13], in test [14], in [15] and in [18] was inactive. Besides, the AC50 in [11] was 7.75 µM (active); in test [16], 11.1 µM (active); in test [17] it was 7.47 µM (active).
Regarding `C=COCCCl`, the outcome in [1], in test [2], in test [3], in test [4], in test [5] and in test [19] was inactive. The call in test [9], in test [10], in test [12], in test [14], in [15] and in test [16] was inactive. The outcome in test [17] and in [18] was inactive. Moreover, in test [8], the AC50 was 48.5 µM (active).
`O=CNC(N1CCN(C(NC=O)C(Cl)(Cl)Cl)CC1)C(Cl)(Cl)Cl` (stereo not drawn): the compound was called inactive in test [1], in test [2], in test [3], in test [4], in test [5] and in [6]. Further, the result in test [19], in test [20], in test [8], in test [9], in [12] and in test [13] was inactive. Besides, the result in [15], in [16] and in test [18] was inactive. The AC50 in [14] is 15.3 µM (active); in test [17] it was 148 µM (active).
